# From PubChem BioAssay (NCI)
# About 83,000 compounds went through this panel and 20% of them were active in at least one assay; those are over-represented in the sample as a whole.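 Percent growth is the endpoint: 0 to 100 indicates growth inhibition (40 means 60% inhibition), 0 means no net growth, and negative values indicate cell death.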 Unmarked numbers belong to inactive results. Activity calls are given as the source filed them. Rule for the calls: active = growth percent below 10; inactive = the rest.
# Experiments:
# Assay in all cases: NCI-60 one-dose screen, 48 h (100 = growth as untreated, 0 = no growth, -100 = all killed)
# Details in all cases: 10 µM unless noted
# NCI-H23 lung = tested on: NCI-H23 lung
# NCI-H226 lung = tested on: NCI-H226 lung
# NCI-H322M lung = tested on: NCI-H322M lung
# HOP-62 NSCLC = tested on: HOP-62 NSCLC
# NCI-H460 lung = tested on: NCI-H460 lung
# HOP-92 NSCLC = tested on: HOP-92 NSCLC
# NCI-H522 lung = tested on: NCI-H522 lung
# A549/ATCC NSCLC = tested on: A549/ATCC NSCLC
# 786-0 renal = tested on: 786-0 renal
# COLO 205 colon = tested on: COLO 205 colon
# DU-145 prostate = tested on: DU-145 prostate
# K-562 leukemia = tested on: K-562 leukemia
# MALME-3M melanoma = tested on: MALME-3M melanoma
# MDA-MB-231 breast = tested on: MDA-MB-231 breast
# RXF 393 renal = tested on: RXF 393 renal
# SF-268 CNS = tested on: SF-268 CNS
# SF-295 CNS = tested on: SF-295 CNS
# SF-539 CNS = tested on: SF-539 CNS
# UACC-257 melanoma = tested on: UACC-257 melanoma
# M14 melanoma = tested on: M14 melanoma
SMILES,growth (NCI-H23 lung),growth (NCI-H226 lung) [%],growth (NCI-H322M lung),growth (HOP-62 NSCLC),growth (NCI-H460 lung),growth (HOP-92 NSCLC),growth (NCI-H522 lung),growth (A549/ATCC NSCLC) [%],growth (786-0 renal),growth (COLO 205 colon),growth (DU-145 prostate) [%],growth (K-562 leukemia),growth (MALME-3M melanoma),growth (MDA-MB-231 breast) [%],growth (RXF 393 renal),growth (SF-268 CNS) [%],growth (SF-295 CNS) [%],growth (SF-539 CNS),growth (UACC-257 melanoma) [%],growth (M14 melanoma) [%]
CCn1c2ccc(O)cc2c2c(C)c3c[n+](C(C)C)ccc3c(C)c21,36.3%,66.8,41.8%,43%,9.02% (active),51.2%,19.9%,69.1,56.1%,13.1%,29.6,41%,-6.64% (active),45.4,53.4%,14,60.5,38.7%,37,36.5
COC(=O)C1=Nc2ccc(F)cc2/C1=C\c1sc(Nc2ccc(O)cc2)nc1O,73.4%,78.2,96.7%,64.3%,102%,42.7%,47.4%,99,66.1%,101%,93.9,23.2%,45.9%,76.7,43.6%,59.8,61,55.4%,72.2,49
CN1C(=O)/C(=C/c2ccc(C(=O)Nc3ncc(Cc4ccc(F)cc4)s3)cc2)SC1=S,62.1%,65.3,52%,44.9%,20.2%,44.2%,39%,46.8,51.9%,72.3%,38.8,44.7%,47.1%,56.2,36.8%,49.1,24.3,38.4%,65.6,19.6
O=C(/C=C/C12c3ccccc3C(c3ccccc31)C1C(=O)NC(=O)C12)c1ccc(F)cc1 (stereo not given),9.23% (active),36.9,-4.89% (active),-45.3% (active),2.15% (active),-30.9% (active),2.09% (active),10.6,-9.86% (active),-45.4% (active),22.2,6.1% (active),20.2%,11.9,-35.4% (active),31.3,11.5,6.05% (active),27.3,10.2
O=C1CCC(C(=O)NN(c2ccccc2)c2ccccc2)N1 (stereo not given),108%,96.3,107%,101%,101%,69.6%,96.5%,103,48.9%,111%,101,12.2%,104%,110,118%,83.2,99,94.6%,102,12
COc1ccc2cc(-c3cnc4nonc4n3)ccc2c1,30.6%,52.6,54.5%,37.4%,74.4%,80.8%,7.22% (active),36,41.4%,16.8%,62.9,13.6%,48.3%,76.4,23.4%,36.6,31.4,-16% (active),42,10.7
COc1cccc(NC(=O)c2cccc(C3CCc4c(cc(OC)c(OC)c4OC)O3)c2)c1 (stereo not given),73.9%,53.7,54.2%,85.2%,84%,26.3%,53.1%,70.8,86.6%,80.2%,79.6,35.6%,72.7%,32.2,88.9%,91.2,70.9,92%,78.1,56.9
